Screening results deposited in PubChem BioAssay by several laboratories.
KLF5 inh: suppresses KLF5 promoter-driven expression. hit rate 0.23% among 290,000. inhibition, % at 5 µM. DLD-1 KLF5 promoter-luciferase reporter, luminescence. AID 1700;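 active = inhibition above a per-plate limit of that plate's mean compound inhibition plus 3 SD, cut at about 60% in these data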;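 also: 0% = DMSO wells and 100% = LY294002 at 200 µM; higher means less KLF5 promoter-driven luciferase light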
BaF3 parental: parental Ba/F3 viability inhibition as JAK2V617F counter-screen; CellTiter-Glo ATP luminescence; inhibition, % at 5.6 µM; hit rate 1.1% among 220,000; AID 1486;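 active = inhibition above a per-campaign cutoff, the mean inhibition of all tested compounds plus 3 SD, cut at about 27% in these data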;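 also: 0% = DMSO wells and 100% = JAK Inhibitor I control wells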
aSyn 5UTR inh: MLPCN primary screen, SNCA 5' untranslated region; alpha-synuclein 5'UTR reporter, inhibitor activity; AID 1813; inhibition, % (tested at 7.5 µM); hit rate 0.82% among 300,000; in the data active = inhibition above about 60%; inconclusive = no clear call, values can overlap the other calls;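 also: H4 neuroglioblastoma cells stably carrying SNCA 5'UTR luciferase fusion; 0% = DMSO wells and 100% = positive control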
IEC-6 cytotox: kills IEC-6 intestinal cells in KLF5 counter-screen. AID 1825. IEC-6 cytotoxicity, luminescence viability. inhibition, % at 5 µM. hit rate 0.78% among 290,000;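 also: 0% = plate median of test compound wells and 100% = cytotoxic reference compound wells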
APP 5UTR inh: APP translation inhibition | hit rate 0.82% among 190,000 | SH-SY5Y APP 5'UTR-luciferase reporter, luminescence | inhibition, % at 2 µM;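 active = inhibition above a set limit, derived from the sample mean plus 3 SD, cut at about 45% in these data; inconclusive = one replicate passes the limit while the other fails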
Ba/F3 V617F tox: loss of viability in JAK2V617F-driven Ba/F3 cells; hit rate 1.1% among 220,000; AID 1446; inhibition, % at 5.6 µM; Ba/F3 EpoR-JAK2V617F viability, ATP luminescence;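 active = inhibition above the campaign mean plus 3 SD over all tested compounds, cut at about 24% in these data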;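 also: cytokine-independent growth of Ba/F3 cells driven by EpoR plus mutant JAK2; 0% = DMSO-treated cells and 100% = JAK inhibitor I control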
IEC-6 cytotox cf: confirmation of cytotoxic compounds in rat IEC-6 intestinal epithelial cells. inhibition, % at 5 µM. hit rate 63% among 1,900. IEC-6 rat intestinal epithelial viability, luminescence. shares compounds with IEC-6 cytotox;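 also: 0% = vehicle and 100% = reference cytotoxic drug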
An asterisk follows results filed as active. Hits are enriched below; roughly 2.1% of the tested compounds scored in any of these assays. Rule as the data show it, unless noted: active = inhibition above about 22%; inactive = the rest.

`O=c1[nH]c(-c2ccccn2)nc(C(F)(F)F)c1Br` gave KLF5 inh 59.8, BaF3 parental 27.6*, aSyn 5UTR inh 44.1, IEC-6 cytotox 68.1*, APP 5UTR inh 6.2, Ba/F3 V617F tox 9.2 and IEC-6 cytotox cf 24.4*.
`O=C(NCC(c1cccs1)N1CCOCC1)c1ccc(Cl)cc1` (configuration not stated) gave aSyn 5UTR inh -100.1.
Screening Cc1ccccc1COC(=O)c1cc([N+](=O)[O-])ccc1N1CCOCC1 returned KLF5 inh -1.1, aSyn 5UTR inh 9.7 and IEC-6 cytotox 0.1.
CCOC(=O)Cn1c2c(c(=N)c3ccccc31)CCC2 was read as KLF5 inh -21.1, BaF3 parental 5.4, aSyn 5UTR inh -10.8, IEC-6 cytotox -1.7, APP 5UTR inh -7.9 and Ba/F3 V617F tox -4.0.
CC1CC2(C)Oc3ccccc3CC2C(C)C1CNCCCN(C)C (configuration not stated) was read as KLF5 inh 4.0, BaF3 parental 104.4*, aSyn 5UTR inh 105.5*, IEC-6 cytotox 34.1*, APP 5UTR inh 1.4, Ba/F3 V617F tox 101.5* and IEC-6 cytotox cf 100.3*.
COc1ccc(NC(=O)c2ccc([N+](=O)[O-])o2)cc1 was read as KLF5 inh -19.5, aSyn 5UTR inh -319.6, IEC-6 cytotox 43.5* and IEC-6 cytotox cf 1.3.
O=C(CNCc1ccc(F)cc1)Nc1ccc(C(=O)N2CCCCC2)cc1 was read as KLF5 inh -16.9, aSyn 5UTR inh -8.2 and IEC-6 cytotox 2.8.
O=C(CN1C(=O)COc2ccc(S(=O)(=O)N3CCCCCC3)cc21)NCc1ccc(F)cc1 was read as KLF5 inh -5.8, aSyn 5UTR inh -7.0 and IEC-6 cytotox -1.3.
`CC1(C)N=C(N)N=C(N)N1c1ccc(Oc2ccc(Cl)cc2)c(Cl)c1` gave KLF5 inh 2.1, aSyn 5UTR inh 85.1*, IEC-6 cytotox 55.1* and IEC-6 cytotox cf 32.7*.
Screening O=C(NC1=C(Nc2ccc(F)cc2)C(=O)c2ccccc2C1=O)c1ccc(Cl)cc1 returned KLF5 inh -0.3, BaF3 parental -0.6, aSyn 5UTR inh -57.4, IEC-6 cytotox 4.4, APP 5UTR inh 5.0 and Ba/F3 V617F tox -3.2.
`C#CCn1cc[n+](CC(=O)N(C)C)c1` gave KLF5 inh -31.2, BaF3 parental 2.5, aSyn 5UTR inh 0.0, IEC-6 cytotox 1.6, APP 5UTR inh -4.6 and Ba/F3 V617F tox -4.0.
Screening CCc1c(C)nc2ncnn2c1NCCc1ccc(OC)cc1 returned KLF5 inh 17.2, BaF3 parental 57.4*, aSyn 5UTR inh 30.9, IEC-6 cytotox 24.4*, APP 5UTR inh 19.5, Ba/F3 V617F tox 63.0* and IEC-6 cytotox cf 23.7*.
For Cc1cc(/C=N/Nc2nc(N3CCOCC3)nc(N3CCOCC3)n2)c(C)n1-c1ccccc1 the results were KLF5 inh -31.5, BaF3 parental 5.5, aSyn 5UTR inh -22.9, IEC-6 cytotox -3.4, APP 5UTR inh 17.1 and Ba/F3 V617F tox -3.0.
CCc1ccc(S(=O)(=O)Nc2cc3c(cc2C)n(C)c(=O)n3C)cc1 was read as KLF5 inh 40.2, aSyn 5UTR inh -91.8, IEC-6 cytotox 47.8* and IEC-6 cytotox cf 39.9*.
`CC1CCC(NS(=O)(=O)c2ccc(N3CCCC3=O)cc2)CC1` (configuration not stated) gave KLF5 inh -23.8, aSyn 5UTR inh 7.2 and IEC-6 cytotox 0.2.
`O=c1c2[nH]c3ccc(Br)cc3c2ncn1Cc1ccncc1` gave KLF5 inh -11.1, BaF3 parental 4.9, aSyn 5UTR inh -13.9, IEC-6 cytotox 4.0 and Ba/F3 V617F tox -4.4.
For CN(CCOc1ccccc1)C(=O)c1ccc(N2CCCC2)c([N+](=O)[O-])c1 the results were KLF5 inh -24.5, aSyn 5UTR inh 4.0 and IEC-6 cytotox -0.3.
`O=C(/C=C/c1c(F)cccc1Cl)N1CCc2ccccc2C1` gave KLF5 inh -34.5, aSyn 5UTR inh -85.1 and IEC-6 cytotox 6.9.
Screening COc1ccc2oc(=O)c(/C(N)=N/NC(=O)c3ccncc3)cc2c1 returned KLF5 inh -6.2, aSyn 5UTR inh 9.6 and IEC-6 cytotox 7.6.
`COc1ccc(-c2nnc3n2-c2ccccc2SC3)cc1OC` gave KLF5 inh -6.0, BaF3 parental 4.1, aSyn 5UTR inh 10.9, IEC-6 cytotox -2.4, APP 5UTR inh -3.8 and Ba/F3 V617F tox 1.6.
For Cc1ccc(-c2[nH]ncc2/C=C(\C#N)C(=O)NC2CCCCC2)cc1 the results were KLF5 inh 12.6, BaF3 parental 5.9, aSyn 5UTR inh 56.2, IEC-6 cytotox 22.1*, APP 5UTR inh -26.6, Ba/F3 V617F tox 4.7 and IEC-6 cytotox cf 17.7.
Screening Cn1cnc([N+](=O)[O-])c1Sc1ncnc2nc[nH]c12 returned KLF5 inh -4.8, BaF3 parental 28.9*, aSyn 5UTR inh 45.8, IEC-6 cytotox 34.9*, Ba/F3 V617F tox 55.7* and IEC-6 cytotox cf 46.6*.
COc1ccc(C/C(C)=N\NC(=O)c2cn(C)c3ccccc23)cc1OC was read as KLF5 inh 41.3, BaF3 parental 10.0, aSyn 5UTR inh 14.2, IEC-6 cytotox 30.8*, Ba/F3 V617F tox 17.5 and IEC-6 cytotox cf -8.9.
Screening O=C(O)CSc1cc(NS(=O)(=O)c2ccc(Cl)cc2)c2ccccc2c1O returned KLF5 inh -41.8, aSyn 5UTR inh 20.6, IEC-6 cytotox 57.2* and IEC-6 cytotox cf -2.8.
Cc1ccc(-c2[nH]c3ccccc3c2C(C[N+](=O)[O-])c2ccco2)cc1 (configuration not stated) was read as KLF5 inh 10.5, BaF3 parental 3.3, aSyn 5UTR inh 27.0, IEC-6 cytotox 24.8*, APP 5UTR inh -14.2, Ba/F3 V617F tox 0.2 and IEC-6 cytotox cf 9.7.
For COc1ccc(S(=O)(=O)N2CCCCC2)cc1NCC(=O)Nc1ccc(C)cc1 the results were KLF5 inh -10.2, BaF3 parental 8.6, aSyn 5UTR inh -12.2, IEC-6 cytotox 32.2*, Ba/F3 V617F tox 2.8 and IEC-6 cytotox cf 18.4.
Screening CCOc1ccccc1-c1nc(CN2CCN(C(=O)c3ccco3)CC2)c(C)o1 returned KLF5 inh -4.8, aSyn 5UTR inh 21.2 and IEC-6 cytotox -9.2.
CCOc1ccc(C2/C(=C(\O)c3ccc4c(c3)OCCO4)C(=O)C(=O)N2Cc2cccnc2)cc1OCC (configuration not stated) was read as KLF5 inh 11.9, aSyn 5UTR inh 4.8 and IEC-6 cytotox 7.1.
Screening CN(Cc1ccccc1)C1=CC(=[N+]2CCCC2)CC(C)(C)C1 returned KLF5 inh -3.7, BaF3 parental 73.1*, aSyn 5UTR inh -18.2, IEC-6 cytotox 31.2*, Ba/F3 V617F tox 94.0* and IEC-6 cytotox cf 28.1*.
`Cc1cc2nc(/C=C/c3cccnc3)[nH]c2cc1C` gave KLF5 inh 5.7, aSyn 5UTR inh 92.1*, IEC-6 cytotox 88.2* and IEC-6 cytotox cf 59.1*.
